Test results: PubChem BioAssay (NCI)
About 83,000 compounds went through this panel and 20% of them were active in at least one assay; those are over-represented in the sample as a whole.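 96-well plates, one dose, 48 hours. Percent growth reported; active if below 10.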 A number with no mark means an inactive call. Activity calls are given as the source filed them.

How the values were obtained:
Experiment in all cases: NCI-60 one-dose screen, 48 h (100 = growth as untreated, 0 = no growth, -100 = all killed)
Details in all cases: 10 µM unless noted
HT29 colon = test system: HT29 colon
SNB-75 CNS = test system: SNB-75 CNS
SNB-19 CNS = test system: SNB-19 CNS
U251 CNS = test system: U251 CNS
PC-3 prostate = test system: PC-3 prostate
SK-MEL-5 melanoma = test system: SK-MEL-5 melanoma
UACC-62 melanoma = test system: UACC-62 melanoma
LOX IMVI melanoma = test system: LOX IMVI melanoma
SK-MEL-28 melanoma = test system: SK-MEL-28 melanoma
SK-MEL-2 melanoma = test system: SK-MEL-2 melanoma

SMILES | growth (HT29 colon) | growth (SNB-75 CNS) [%] | growth (SNB-19 CNS) [%] | growth (U251 CNS) [%] | growth (PC-3 prostate) [%] | growth (SK-MEL-5 melanoma) [%] | growth (UACC-62 melanoma) [%] | growth (LOX IMVI melanoma) | growth (SK-MEL-28 melanoma) [%] | growth (SK-MEL-2 melanoma) [%]
CN(C)c1ccc2c(c1)/C(=N/O)c1ccccc1-2 | 81.4% | 76.8 | 79.6 | 48.9 | 72.3 | 90.7 | 64.7 | 59.4% | 75.7 | 111
COc1cc(C2NC(c3ccc(Cl)cc3)C(C)/C(=N/NC(N)=S)C2C)cc(OC)c1OC (centres undefined) | 64.7% | 81 | 78.2 | 73.4 | 73.8 | 79.4 | 94 | – | 108 | 83.6
COc1cc2c(c(OC)c1OC)-c1ccc(NN(C(=O)c3ccccc3)C(=O)c3ccccc3)c(=O)cc1[C@@H](NC(C)=O)CC2 (tested in a mixture with another compound) | 6.31% (active) | 27.7 | 49.1 | 24.8 | 40.9 | 20.2 | 59.6 | – | 52.9 | 10.4
CCC1(c2ccccc2)Oc2ccccc2-n2c(C#N)c3ccccc3c2C1=O (centres undefined) | 96.8% | 95.9 | 106 | 96.7 | 93.8 | 100 | – | 103% | 114 | 103
O=C(/C=C/c1ccc(Cl)cc1)c1ccccc1 | 93.8% | 109 | 101 | 88.2 | 97 | 93 | – | 81.1% | 113 | 102
CCOC(=O)/C(=C/c1ccccc1)C(=O)c1ccccc1 | 84.1% | 49.6 | 85.4 | 68.1 | 80.6 | 66.5 | – | -26.9% (active) | 94.3 | –
COc1ccc(/C(=C2\O[C@@H]([C@H](O)CO)[C@H]3OC(C)(C)O[C@@H]23)c2cc(OC)c(OC)c(OC)c2)cc1O | 111% | 55.9 | 76.8 | 90.6 | 51.8 | 74.3 | 95.1 | – | – | 77.5
S=C(c1ccccc1)N1CCN(c2cccc(Cl)c2)CC1 | 94.8% | 110 | 107 | 99.6 | 75.3 | 95.6 | – | 105% | 121 | 100
Cc1cc2c(C#N)n3c(c2cc1C)C(=O)C(c1ccccc1)Oc1ccccc1-3 (centres undefined) | 18.5% | 15.6 | 35.9 | 18.3 | 28.3 | 22.7 | – | 20% | 85.1 | –
